Cycloheximide cs – affects cycloheximide protein synthesis inhibition readout, counter-screen; cell reporter, cycloheximide protein synthesis inhibition counterscreen; max response, %; 300,000 compounds, 12% hits; AID 2314; in the data active = max response mostly above about 13%, no sharp cut-off; inactive = mostly below about 14%; also: read at 38.3 µM for the half of the compounds with a filed dose; 0% is about no effect
SARS PLP yeast – blocks SARS-CoV papain-like protease in a yeast assay | S. cerevisiae expressing SARS-CoV PLpro, growth rescue | 330,000 compounds, 0.19% hits | Potency, µM (doses to about 32.9 µM), for inactives: at the highest dose activity, positive = growth rescue, most hits filed as activators; also: potency is read from the fitted curve at half-maximal effect; 0% is about no effect; nearly all actives have a fitted effect of over 55% in size
Pf growth 48h – inhibits P. falciparum growth in the first generation, 48 h; P. falciparum luciferase growth in erythrocytes, 48 h; Potency, µM (highest dose often 28.7 µM), without a hit: at the top dose activity change, negative = inhibition, hits mostly inhibitors; 310,000 compounds, 5.9% hits; active = well fitted inhibition curve with a large enough effect; inconclusive = small, poorly fitted or top-dose-only effect, or another doubt; inactive = no such curve, though single readings can be large or run the other way; also: potency is read from the fitted curve at half-maximal effect; % is scaled to controls: 0 for no effect and ±100 for the full control effect
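Here the parasites carry a stable luciferase gene and grow inside erythrocytes in Albumax-based RPMI medium with compound for one erythrocytic cycle. Activity is scored as loss of luminescent signal.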
Shiga toxin inh – inhibitors of Shiga toxin in Vero cells; inhibition, % at 38.7 µM; Vero cells, Shiga toxin protein synthesis inhibition reporter; AID 2315; 290,000 compounds, 9.2% hits; in the data active = inhibition mostly above about 28%, no sharp cut-off; inactive = mostly below about 43%; also: 0% is about no effect
Pf growth 96h – P. falciparum growth inhibition at 96 hour, primary screen for plastid delayed-death inhibitors; Potency, µM (doses to about 28.7 µM), for the others: top-dose activity change, negative = inhibition, most hits filed as inhibitors; P. falciparum luciferase reporter growth, 96 h; 320,000 compounds, 6.9% hits; active = well fitted inhibition curve with a large enough effect; inconclusive = small, poorly fitted or top-dose-only effect, or another doubt; inactive = no such curve, though single readings can be large or run the other way; also: potency is read from the fitted curve at half-maximal effect; % is scaled to controls: 0 for no effect and ±100 for the full control effect
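Two parasite generations (96 h, 37 C, 5% CO2) of compound exposure in infected erythrocytes (0.05% parasitemia, 2% hematocrit). Luciferase-reporter P. falciparum; decreased luminescence indicates inhibited growth, aimed at apicoplast-acting delayed death.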
NS1 inh – blocks influenza NS1 protein function; Potency, µM (top dose mostly 46.1 µM), for the others: at the top dose activity, positive = more growth; 270,000 compounds, 0.4% hits; AID 2326; also: potency is read from the fitted curve at half-maximal effect; actives are rising curves; nearly all actives have a fitted effect of over 50% in size
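Compounds were scored for reversing the slow growth caused by influenza A NS1 in S. cerevisiae, measured by optical density at 600 nm. Assay medium contained 2% galactose at pH 6.0; NS1-free yeast of the same strain were the positive control.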
An asterisk follows results filed as active. In the library only some 21% were active in any assay of this set; here they are far more common. Unless noted, calls follow the shape of the full dose curve.

Screening COc1ccc(N2C(=O)CC(Sc3nc4ccccc4s3)C2=O)cc1OC (centres undefined) returned Cycloheximide cs -3, SARS PLP yeast -6%, Pf growth 48h -3%, Shiga toxin inh -5, Pf growth 96h 33% and NS1 inh 2%.
Screening CCC(C)Sc1nnc(NS(=O)(=O)Cc2ccccc2)s1 (centres undefined) returned Cycloheximide cs 15*, SARS PLP yeast 3%, Pf growth 48h -13%, Shiga toxin inh 22, Pf growth 96h inconclusive and NS1 inh inconclusive.
For OCCN1CCN(c2nc(N3CCCCC3)nc(N3CCCCC3)n2)CC1 the results were Cycloheximide cs -7, SARS PLP yeast -2%, Pf growth 48h 10µM*, Shiga toxin inh -7, Pf growth 96h 60% and NS1 inh -14%.
For Cc1cc(C(=O)C(C)OC(=O)c2ccc(NC(=O)CC#N)cc2)c(C)n1-c1ccc(OC(F)F)cc1 (centres undefined) the results were SARS PLP yeast -5%, Pf growth 48h 5.9µM* and Pf growth 96h inconclusive.
`O=C(CNCC1CCCO1)NCc1ccco1` (centres undefined) gave Cycloheximide cs 2, SARS PLP yeast 1%, Pf growth 48h 35%, Shiga toxin inh -1, Pf growth 96h inconclusive and NS1 inh inconclusive.
Screening NCCc1nc2ccccc2s1 returned Cycloheximide cs 5, SARS PLP yeast 3%, Pf growth 48h 12%, Shiga toxin inh -5 and Pf growth 96h 4%.
Cc1cc(N/N=C/c2ccc(Cl)cc2Cl)nc(NCc2ccccc2)n1 was read as Cycloheximide cs -2, SARS PLP yeast -84%, Pf growth 48h 0.33µM*, Shiga toxin inh -8, Pf growth 96h inconclusive and NS1 inh -28%.
`CC(=O)Nc1ccc(-c2cc3ccccc3o2)cc1` gave Cycloheximide cs 43*, SARS PLP yeast -5%, Pf growth 48h 324%, Shiga toxin inh 105* and NS1 inh -16%.
For CC(Oc1ccc(Cl)cc1)C(=O)Nc1ccccc1C(=O)N1CCOCC1 (centres undefined) the results were Cycloheximide cs -3, SARS PLP yeast 1%, Pf growth 48h -2%, Shiga toxin inh -14, Pf growth 96h inconclusive and NS1 inh 10%.
Screening CS(=O)(=O)c1ccc(Cl)c(NC(=O)c2cccc(-n3cnnn3)c2)c1 returned SARS PLP yeast -1%, Pf growth 48h -8% and Pf growth 96h 6%.
For CCSc1nc(-c2cccnc2)ccc1C#N the results were Cycloheximide cs -6, SARS PLP yeast -9%, Pf growth 48h 16%, Shiga toxin inh -13, Pf growth 96h 24% and NS1 inh -2%.
`CCCn1c(NCc2ccc3c(c2)OCO3)nc2ccccc21` gave Cycloheximide cs 20*, SARS PLP yeast 1%, Pf growth 48h -28%, Shiga toxin inh 34, Pf growth 96h inconclusive and NS1 inh -5%.
Screening O=C(O)CC1S/C(=N/N=C/c2ccccn2)NC1=O (centres undefined) returned Cycloheximide cs 2, SARS PLP yeast 18%, Pf growth 48h 5.2µM*, Shiga toxin inh -4, Pf growth 96h inconclusive and NS1 inh -2%.
CCOC(=O)c1sc(NC(=O)C(C)Sc2nc(N)cc(=O)[nH]2)nc1C (centres undefined) was read as Cycloheximide cs 1, SARS PLP yeast 1%, Pf growth 48h inconclusive, Shiga toxin inh -26 and Pf growth 96h 35%.
CCOc1cc(/C=C/c2cccc[n+]2C)ccc1OCC(=O)Nc1ccc(C)cc1 was read as Cycloheximide cs -6, SARS PLP yeast -4%, Pf growth 48h 0.93µM*, Shiga toxin inh 4, Pf growth 96h 5.2µM* and NS1 inh -35%.
For O=C(NC(=O)N1CCN(C(c2ccccc2)c2ccccc2)CC1)c1ccccc1 the results were Cycloheximide cs -4, SARS PLP yeast -2%, Pf growth 48h 13µM*, Shiga toxin inh 3, Pf growth 96h inconclusive and NS1 inh -44%.
`Cc1ccc(NC(=O)c2ccc(Cn3cc([N+](=O)[O-])cn3)cc2)c(C)c1` gave Cycloheximide cs 8, SARS PLP yeast 5%, Pf growth 48h -26%, Shiga toxin inh -9, Pf growth 96h -25% and NS1 inh -2%.
For N=c1ccn(Cc2ccccc2Cl)cc1 the results were Cycloheximide cs -1, SARS PLP yeast -7%, Pf growth 48h 4.7µM*, Shiga toxin inh -4 and NS1 inh -5%.
`CC(=O)c1cccc(OCc2cc(C(=O)N3CCC(N4CCCCC4)CC3)no2)c1` gave Cycloheximide cs 2, SARS PLP yeast -2%, Pf growth 48h inconclusive, Shiga toxin inh -1, Pf growth 96h 12% and NS1 inh 3%.
Screening Cc1cc(Cl)c(S(=O)(=O)N2CCN(c3ccccn3)CC2)cc1OCC(=O)NC1CCCCC1 returned Cycloheximide cs -2, SARS PLP yeast -1%, Pf growth 48h 0.23µM*, Shiga toxin inh -7, Pf growth 96h inconclusive and NS1 inh -34%.
For COc1cccc(CN2CCNC(=O)C2CC(=O)N2CCCCO2)c1OC (centres undefined) the results were Cycloheximide cs 3, SARS PLP yeast 0%, Pf growth 48h 13%, Shiga toxin inh -6, Pf growth 96h -30% and NS1 inh 9%.
Screening O=C(/C=C/c1cccc(Cl)c1)NNC(=O)c1ccncc1 returned SARS PLP yeast 0%, Pf growth 48h 5% and Pf growth 96h 5%.
Screening CSc1ccccc1NC(=O)CN1CC(C)OC(C)C1 (centres undefined) returned Cycloheximide cs 7, SARS PLP yeast 4%, Pf growth 48h -22%, Shiga toxin inh -4 and Pf growth 96h -22%.
Cc1ccc(S(=O)(=O)NC(C)C(=O)Nc2ccc3c(c2)OCO3)cc1 (centres undefined) was read as Cycloheximide cs 10, SARS PLP yeast 1%, Pf growth 48h inconclusive, Shiga toxin inh 18, Pf growth 96h 27% and NS1 inh inconclusive.
`Cc1ccc(C(C(=O)NCc2ccco2)N(C(=O)CNC(=O)c2cccs2)c2c(C)cc(C)cc2C)cc1` (centres undefined) gave Cycloheximide cs 29*, SARS PLP yeast 2%, Pf growth 48h inconclusive, Shiga toxin inh 35, Pf growth 96h 1% and NS1 inh 0%.
For O=C(CSc1nc2ncccc2[nH]1)c1ccc2c(c1)OCO2 the results were Cycloheximide cs 39*, SARS PLP yeast 0%, Pf growth 48h 28%, Shiga toxin inh 43*, Pf growth 96h 99% and NS1 inh 1%.
For CCSc1nc2sc3c(c2c(=O)n1-c1ccccc1C)CCN(C)C3 the results were Cycloheximide cs -5, SARS PLP yeast 1%, Pf growth 48h 5.2µM*, Shiga toxin inh -14, Pf growth 96h 1.5µM* and NS1 inh 8%.
